In PubChem BioAssay AID1850 (Southern Research Specialized Biocontainment Screening …, 2009):
Among all 310,000 compounds or so, about 1,000 (0.32%) were called active. Not all results are given here. Measured potencies and affinities stand elsewhere. Values without a mark were called inactive. No rule for the calls is given here.

Experiment: PhoP regulon inhibitors, Salmonella typhi PhoP promoter GFP reporter, confirmatory (AID 1850);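 also: 0% = induced wells with vehicle and 100% = uninduced wells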
Conditions: fluorescence, 4 h, at 50 µM, hits give high values

SMILES	inhibition [%]
CN(C)C(=S)Nc1ccc(Cc2ccncc2)cc1	-0.62
CCN(Cc1ccccc1)C(=O)c1cccc(S(=O)(=O)N2CCN(c3ccccc3)CC2)c1	1.18
COCCCN1CN(S(=O)(=O)c2ccc(C)cc2C)c2nc3ccccc3nc21	6.06
COCCCNC(=O)c1ccccc1N(Cc1ccccc1)S(=O)(=O)c1ccccc1	-7.24
Clc1cccc(CN2CCCCCC2)c1	-6.25
N=c1c2c(n(Cc3ccc(F)cc3)c3c1CCC3)CCC2	-1.84
CCn1c2c(c(=N)c3c1CCC3)CCCC2	8.7
N=c1ccn(Cc2ccc(Cl)cc2Cl)cc1	22.8
N=c1c2c(n(Cc3ccc([N+](=O)[O-])cc3)c3c1CCC3)CCCC2	-1.87
N=c1c2c(n(Cc3ccc(Br)cc3)c3c1CCC3)CCCC2	-4.26
N=c1c2c(n(Cc3ccc(F)cc3)c3c1CCC3)CCCC2	5.47
N=c1c2c(n(Cc3ccccc3)c3c1CCC3)CCC2	-2.77
COc1ccc(N2CCN(S(=O)(=O)CCNC(=O)/C=C/c3ccc4c(c3)OCO4)CC2)cc1	-1.81
CC(C)NC(=O)C(=O)NCc1ccccn1	15.4
CN(CCn1ccnc1)Cc1cn(Cc2ccccc2)nc1-c1ccc2c(c1)OCO2	8.95
CCCn1c(=O)c(C(=O)NCCc2ccc(OC)c(OC)c2)c(O)c2ccccc21	3.2
CCn1c(/N=C/c2ccccc2O)nc2ccccc21	-0.93
CCN1CCSc2ccc(C(=O)NCc3ccc(OC(C)C)cc3)cc21	-2.46
COc1ccc(NC(=O)CNCCC2=CCCCC2)cc1	-8.03
O=C(CNCCC1=CCCCC1)Nc1ccccc1N1CCCCCC1	5.47
O=S1(=O)NC(=NCCc2ccccn2)c2ccccc21	-5.57
Cc1ccc2ccc3cccnc3c2n1	2.32
Clc1ccc2ccc3cccnc3c2n1	2.67
Cc1ccc2c(c1)-c1ccccc1S(=O)(=O)N2	-6.75
CCC(C)c1ccccc1N1CC(C(=O)Nc2cc(S(=O)(=O)N3CCOCC3)ccc2OC)CC1=O (configuration not stated)	1.56
CSc1ccc(C2NC(=O)CCC2[N+](=O)[O-])cc1 (configuration not stated)	9.78

SMILES	inhibition [%]
Cc1c(C(=O)N2CCN(C(=O)c3ccco3)CC2)oc2c(Cl)cccc12	5.99
Cc1ccc(C(=O)O/N=C/C2=C(Cl)c3ccccc3CC2)cc1	3.65
O=C(O/N=C/C1=C(Cl)c2ccccc2CC1)c1ccc(F)cc1	-1
CCC(C)NCCOc1cc(C)cc(C)c1C (configuration not stated)	10.5
CCOC(=O)c1c(C)[nH]c(C)c1S(=O)(=O)N1c2ccccc2CC1C (configuration not stated)	-32.7
CCOc1ccccc1N1C(=O)NC(=O)C(CCc2ccncc2)(CCc2ccncc2)C1=O	-6.46
COC(=O)CSC1=NS(=O)(=O)c2ccccc21	-2.6
CCc1cccc(NC(=O)CSc2nc3c(c(=O)[nH]2)CCCC3)c1	8.6
CN1CCN(/N=C/c2cccc(Cl)c2Cl)CC1	0.18
CN1CCN(/N=C/c2ccc(-c3ccccc3)cc2)CC1	1.69
CCC(C)(C)NC(=O)C(c1ccc(OC)cc1)N(C(=O)CCC(=O)Nc1cc(C)on1)c1cccc(OC)c1 (configuration not stated)	1.27
O=C(NNC(=O)c1nn(-c2ccc(F)cc2)ccc1=O)c1ccc(Cl)cc1	1.15
CC1(CC(=O)N/N=C/c2cc3c(cc2Br)OCO3)OCCO1	5.58
CC1(CC(=O)N/N=C/c2cc(Br)c(O)cc2O)OCCO1	-8.89
CCN(C1CCCCC1)S(=O)(=O)c1c(C)n(C)c(=O)n(C)c1=O	-2.91
Cc1c(-n2cc(C(=O)O)c(=O)c3cc(F)c(N4CCCC4)c(F)c32)c(=O)n(-c2ccccc2)n1C	-2.73
CCOc1ccc(NC(=O)c2ccc(NC(=O)c3cn4c5c(c(N6CCN(C)CC6)c(F)cc5c3=O)OCC4C)cc2)cc1 (configuration not stated)	-0.94
CCOC(=O)C1CN(c2cc3c(cc2F)c(=O)c(C(=O)O)cn3CC)OC1C(=O)OCC (configuration not stated)	-4.02
CCn1cc(C(=O)O)c(=O)c2cc(F)c(N/N=C/c3ccccc3)cc21	-3.82
CCOC(=O)c1cnc2cc(F)c(F)cc2c1N1CCN(C)CC1	-5.38
Cc1cc(C)c(NC(=O)c2cn3c4c(c(N5CCN(C)CC5)c(F)cc4c2=O)OCC3C)c(C)c1 (configuration not stated)	1.68
O=C(Nc1cccc(F)c1)OC(CN1CCCCC1)C(F)(F)F (configuration not stated)	6.26
CC1(C)Cc2c(cnn2-c2ccc(F)cc2)C(NC(=O)CN2CCCCC2=O)C1 (configuration not stated)	-4.07
CCCNC(=S)N1CCN(C)CC1	-12.9
CCOC(=O)c1ccc(Nc2nnc(C(C)(C)C)c(=O)[nH]2)cc1	-2.27
Cc1ccc(C(=O)CSc2nnc(C(C)C)n2C)cc1C	-9.07

SMILES	inhibition [%]
O=C(c1ccc2nc(Cc3ccccc3F)oc2c1)N1CCCC1	-15.9
C/C(=N\OC(=O)c1c(-c2ccccc2Cl)noc1C)c1nccs1	-7.14
COCCn1c(N)c(N(Cc2ccccc2)C(=O)c2oc3ccccc3c2C)c(=O)[nH]c1=O	-2.04
CCOc1ccccc1N1CCN(C(=S)NCc2ccco2)CC1	-6.16
CC(=O)c1cnc2nc(C(F)(F)F)nn2c1C	-10.3
CCCCn1c2c(c(=N)c3c1CCC3)CCC2	-3.76
CCCCCCCCn1c2c(c(=N)c3c1CCC3)CCCC2	-5.2
CCCCCCn1c2c(c(=N)c3c1CCC3)CCC2	12
CCCn1c2c(c(=N)c3c1CCC3)CCC2	-2.65
CC(NC(=O)CNC(=O)c1sc2ccccc2c1Cl)c1ccc(S(N)(=O)=O)cc1 (configuration not stated)	3.29
CC1=CC(C)(C(Cl)Cl)C(C)=CC1=O (configuration not stated)	-0.04
Cc1cc(C)c(NC(=O)CSc2nnc(CNC(=O)c3c(F)cccc3Cl)o2)c(C)c1	1.72
CC(=O)C(C(C)=O)C1(O)C(=O)c2ccccc2C1=O	-7.03
CC(=O)N(C)C1=C(O)c2ccccc2C(=O)C1=O	-5.54
COc1ccc(CC(=O)Nc2ccc(S(=O)(=O)Nc3ncccn3)cc2)cc1	-0.86
S=C(Nc1ccc(Cl)cc1)NC1CCN(Cc2ccccc2)CC1	1.82
Fc1ccc(NC(=S)NC2CCN(Cc3ccccc3)CC2)cc1	17.7
Cc1ccc(NC(=S)NC2CCN(Cc3ccccc3)CC2)cc1C	7.22
S=C(Nc1ccccc1)NC1CCN(Cc2ccccc2)CC1	2.12
COc1ccc(CSc2nnc(Cc3sc(-c4ccccc4)nc3-c3ccccc3)o2)cc1	7.93
NS(=O)(=O)c1ccc(NC(=S)N2CCN(Cc3ccc4c(c3)OCO4)CC2)cc1	3.73
CC1Oc2ccccc2N(CC(=O)Nc2ccccc2F)C1=O (configuration not stated)	-6.46
Cc1cn(C2OC(COC(=O)c3ccccc3)C(O)C2O)c(=O)[nH]c1=O (configuration not stated)	-7.25
COc1cc([N+](=O)[O-])ccc1NC(=O)CSc1nnc(C)c(C)n1	13.2
CSc1ccc(/C=C/C(=O)NC(=O)c2ccccc2O)cc1	13.3
c1ccc2c(-c3cc(C4CCNCC4)[nH]n3)cccc2c1	-4.64

SMILES	inhibition [%]
Clc1ccc(-c2cc(C3CCNCC3)[nH]n2)cc1	13.5
CCOc1cccc(-c2c(C(=O)N/N=C(\C)c3ccncc3)nnn2-c2nonc2N)c1	0
COc1ccc(CN2CCNC(=O)C2CC(=O)N(C)Cc2ccon2)c(OC)c1 (configuration not stated)	-0.06
CC1SC(c2ccc(F)cc2)N(CCc2ccccc2)C1=O (configuration not stated)	11.2
O=C(COc1ccccc1Br)c1ccc(O)cc1O	-2.5
N=c1c(C(=O)NCc2ccco2)cc2c(=O)n3ccccc3nc2n1CC1CCCO1 (configuration not stated)	-2.9
Cc1ccc(CNC(=O)c2cc3c(s2)CS(=O)(=O)C3)cc1	-3.03
Clc1cc2nc(-c3cccnc3Cl)[nH]c2cc1Cl	-3.66
CSc1nc2ccc(Br)cc2[nH]1	2.46
Cn1c(=O)oc2cc(S(=O)(=O)Nc3ccccc3O)ccc21	-2.19
Cc1cc(OCCCN2CCCC2)ccc1Cl	1.13
CN1CCN(CCOc2ccc(Cl)c(Cl)c2)CC1	8.06
Clc1ccc(OCCN2CCCCC2)cc1Cl	15
Cc1cc(OCCN2CCOCC2)ccc1Cl	-0.55
CCCn1c2ccccc2c2nnc(SCC(=O)Nc3ncccn3)nc21	1.55
CN(C)CCCn1c2c(c(SCC(=O)Nc3nccs3)nc1=O)CCC2	-3.03
O=C(Nc1cccc(Cl)c1)N1CCN(c2ncccn2)CC1	8.55
COc1ccc(CC(=O)NCC(=O)N/N=C/c2ccc(C)o2)cc1	-9.36
C=CCNC(=S)NCc1cccnc1	-7.66
O=C(NNC(=O)C1CCCCC1)c1ccc(Br)cc1	-2.98
C/C(=N\NC(=O)c1cc(Br)ccc1O)c1ccccn1	1.41
C/C(=N\NC(=O)c1ccc(Cl)c(Cl)c1)c1ccccn1	3.95
C/C(=N\NC(=O)c1ccccn1)c1ccc(Cl)cc1	0.75
C/C(=N\NC(=O)c1ccc(F)cc1)c1ccccn1	-3.7
